Screens deposited in PubChem BioAssay by several laboratories.
PHOSPHO1 inh: PubChem AID 1565 | recombinant PHOSPHO1, absorbance phosphatase assay | 1.1% of 290,000 active | inhibition, % at 13.3 µM | Phosphoethanolamine/phosphocholine phosphatase (Homo sapiens), Q8TCT1; in the data active = inhibition above about 60%
Cardio protect: cardioprotection against H2O2-induced cell death, primary screen, uHTS, H9c2 cells, ATPLite luminescence. AID 588492, 2011. H9c2 cardiomyocytes, H2O2 injury protection, 2 h. 0.63% of 360,000 active. protection from H2O2 cell death, % at 20 µM;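 active = compounds giving at least 50% protection of heart cells from peroxide-induced death in the single-dose screen, raw or plate-pattern-corrected value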
PfM18AAP inh: PfM18AAP inhibitors, malaria aminopeptidase, primary screen, biochemical, QFRET, recombinant enzyme | 1.2% of 290,000 active | H-Glu-NHMec fluorogenic cleavage | AID 1822, 2009 | inhibition, % at 7.35 µM | M18 aspartyl aminopeptidase (Plasmodium falciparum 3D7);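 active = inhibition above the campaign mean inhibition over all tested compounds plus 3 SD, cut at about 28% in these data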
ALR inh: inhibitors of human ALR sulfhydryl oxidase, primary screen, biochemical, H2O2 detection, HRP-luminol luminescence, single point; FAD-linked sulfhydryl oxidase ALR (Homo sapiens), P55789; purified ALR, DTT oxidation; inhibition, % (no concentration beside the values); 3.8% of 290,000 active;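 active = mean replicate inhibition above about 79%, with every replicate also reaching it, limit read from the data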
Target sequence (P55789 whole entry, looked up): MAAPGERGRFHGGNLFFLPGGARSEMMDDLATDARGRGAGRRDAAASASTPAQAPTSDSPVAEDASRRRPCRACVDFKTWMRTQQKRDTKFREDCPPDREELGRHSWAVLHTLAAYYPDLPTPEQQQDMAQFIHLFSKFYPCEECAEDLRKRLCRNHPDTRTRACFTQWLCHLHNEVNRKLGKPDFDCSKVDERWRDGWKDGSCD
PfGluPho inh: PfG6PD enzyme inhibitors, primary screen, biochemical, fluorescence intensity, uHTS | 0.78% of 350,000 active | inhibition, % at 20 µM | glucose-6-phosphate dehydrogenase-6-phosphogluconolactonase (Plasmodium falciparum 3D7) | PfGluPho enzyme, NADPH resazurin-diaphorase fluorescence;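 active = inhibition reaching at least a set limit at 20 µM in the primary screen, cut at about 59% in these data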
PfGluPho conf: PfG6PD inhibitors, hit retest, confirmation, biochemical, fluorescence intensity, single concentration | 34% of 2,400 active | recombinant PfGluPho, NADPH-diaphorase-resazurin fluorescence | inhibition, % at 20 µM | shares compounds with PfGluPho inh;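 active = inhibition of at least 50% at 20 µM in any single replicate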
Hits are given with their value; n = inactive; x = not tested or not shown. Only some compounds are listed: those with a hit (about 5.6% of all), similar ones and a draw of the others.

SMILES	PHOSPHO1 inh	Cardio protect	PfM18AAP inh	ALR inh	PfGluPho inh	PfGluPho conf
CC1CCN(C(=O)COC(=O)/C=C/c2ccco2)CC1	x	n	x	n	n	x
O=C(O)c1cc(S(=O)(=O)N2CCN(S(=O)(=O)c3ccc4ccccc4c3)CC2)ccc1Br	x	n	x	n	n	x
COc1ccc(CCN2CC(C(=O)NCc3nc4ccccc4n3C)CCC2=O)cc1 (stereo not given)	n	n	n	n	n	x
Oc1ccc(N2CCN(Cc3ccc(OCCCN4CCCCC4)cc3)CC2)cc1	n	n	n	99	75	n
CCCCOc1ccccc1N	n	n	n	n	n	x
Cc1ccc(Cc2c(-c3ccc(C)cc3)nc3cc(C)ccn23)cc1	x	n	x	x	63	n
Cc1nc2ccccc2c(=O)n1NC(=O)COc1ccccc1	n	n	n	n	n	x
CN(C)S(=O)(=O)c1ccc(Cl)c(NC(=O)C2CCN(S(=O)(=O)c3cccs3)CC2)c1	x	n	x	n	60.5	n
O=C1C(=O)c2c(ccc3ccccc23)-c2ccccc21	x	n	x	x	62	n
CCOc1ccc(-c2nnc(SCc3nnc(-c4ccccc4)o3)n2-c2ccccc2F)cc1	73	n	n	n	85	n
COC(=O)CCCC1=CC2=CC(=O)C(C)(OC(=O)c3cccs3)C(=O)C2=CN1C1CC1 (stereo not given)	n	n	x	n	61.7	n
COc1cc(OC)c(C2CC(=O)N3CN(c4ccc(C)cc4)CSC3=C2C#N)cc1OC (stereo not given)	96	n	31	n	89	n
COc1ccc2[nH]c(C(=O)O)c(NS(=O)(=O)c3ccc(OC)c(OC)c3)c2c1	n	n	n	x	n	x
O=C(c1ccco1)N1CCN(c2ncnc3c(-c4ccc(Cl)cc4)nsc23)CC1	n	n	n	n	n	x
Cc1ccc(S(=O)(=O)N2CCN(C(=O)CN3CCN(c4ccc(O)cc4)CC3)CC2)cc1	x	n	x	x	64	n
O=C(C1=C(O)C(=O)N(CCN2CCOCC2)C1c1ccc([N+](=O)[O-])cc1)c1cccs1 (stereo not given)	n	n	n	n	n	x
CC1(C(=O)NS(=O)(=O)c2cccc(OC(F)F)c2)CCN1C(=O)Cc1cccs1 (stereo not given)	x	n	x	x	x	x
Cc1ccn2c(Cc3ccccc3)c(-c3ccc(Br)cc3)nc2c1	x	n	x	x	108	n
Cc1ccc(-c2csc(Nc3ccccc3)[n+]2CCc2ccccc2)cc1	n	n	n	n	n	x
COc1ccc(-c2csc(NC(=O)Cc3ccccc3)n2)cc1OC	n	n	n	n	n	x
CN(Cc1ccccc1)C1CCNCC1	n	n	n	x	n	x
CC(C)(C)c1ccc(C(=O)NC(=S)N2CCCC2)cc1	n	n	n	n	n	x
O=C(/C=C/c1ccc(Cl)cc1)c1cccnc1	n	n	n	n	n	x
Clc1ccc(-c2nc3ccc(Br)cn3c2Cc2ccccc2)cc1	x	n	x	x	88	n
O=c1[nH]c2ccccc2nc1Cc1ccc(Cl)cc1	n	n	n	n	n	x
CCN(CC)CCCNC(=O)Cn1cnc2sc(C)c(S(=O)(=O)N3CCC(C)CC3)c2c1=O	n	n	n	n	n	x
CC(C(=O)N1CCc2ccccc21)N1CCN(S(=O)(=O)c2cccc(C(F)(F)F)c2)CC1 (stereo not given)	x	n	x	n	n	x
COc1cc(NC(=O)Nc2cccn3nc(COCCO)nc23)cc(OC)c1OC	x	n	x	x	x	x
O=C(CCCSc1ccc(Cl)cc1)Nc1cc(S(=O)(=O)N2CCOCC2)ccc1O	x	n	x	n	74	n
